Measurements: PubChem BioAssay (NCI)
This is part of a sample that, as a whole, favours compounds with a hit. Of some 83,000 tested, about 20% had one in any assay.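 How to read the values: 0–100, growth inhibition (40 = 60% inhibited); 0, no net growth; -100 to 0, cell death (-40 = 40% of starting cells died; -100 = all dead).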 The source made the active and inactive calls. Rule for the calls: active = growth percent below 10; inactive = the rest.

Key:
Experiment in all cases: NCI-60 one-dose screen, 48 h (100 = growth as untreated, 0 = no growth, -100 = all killed)
Conditions in all cases: 10 µM unless noted
HCT-15 colon = tested on: HCT-15 colon
HT29 colon = tested on: HT29 colon
SNB-75 CNS = tested on: SNB-75 CNS
SNB-19 CNS = tested on: SNB-19 CNS
U251 CNS = tested on: U251 CNS
PC-3 prostate = tested on: PC-3 prostate
SK-MEL-5 melanoma = tested on: SK-MEL-5 melanoma
UACC-62 melanoma = tested on: UACC-62 melanoma
LOX IMVI melanoma = tested on: LOX IMVI melanoma
SK-MEL-28 melanoma = tested on: SK-MEL-28 melanoma
SK-MEL-2 melanoma = tested on: SK-MEL-2 melanoma
EKVX NSCLC = tested on: EKVX NSCLC
SN12C renal = tested on: SN12C renal
UO-31 renal = tested on: UO-31 renal
TK-10 renal = tested on: TK-10 renal
ACHN renal = tested on: ACHN renal
A498 renal = tested on: A498 renal
CCRF-CEM leukemia = tested on: CCRF-CEM leukemia
MOLT-4 leukemia = tested on: MOLT-4 leukemia
CAKI-1 renal = tested on: CAKI-1 renal

Measured: growth

Cc1cccc(N2CCN(CC(O)COc3ccc(Cl)cc3)CC2)c1 (stereo not given)
inactive: HCT-15 colon 97.4% | HT29 colon 114% | SNB-75 CNS 104% | SNB-19 CNS 98.3% | U251 CNS 95.7% | PC-3 prostate 91.9% | SK-MEL-5 melanoma 97.4% | UACC-62 melanoma 96.4% | LOX IMVI melanoma 97.6% | SK-MEL-28 melanoma 117% | SK-MEL-2 melanoma 89.5% | EKVX NSCLC 96.8% | SN12C renal 95.2% | UO-31 renal 85.3% | TK-10 renal 116% | ACHN renal 93.7% | A498 renal 115% | CCRF-CEM leukemia 97.7% | MOLT-4 leukemia 77.1%

O=C(NCCCN1CCOCC1)c1cccc(N2C(=O)/C(=C/c3ccc(F)cc3)SC2=S)c1
inactive: HCT-15 colon 99.8% | HT29 colon 108% | SNB-75 CNS 62.5% | SNB-19 CNS 92.8% | U251 CNS 100% | PC-3 prostate 75.3% | SK-MEL-5 melanoma 97.3% | UACC-62 melanoma 88.4% | LOX IMVI melanoma 87.3% | SK-MEL-28 melanoma 104% | SK-MEL-2 melanoma 109% | EKVX NSCLC 88.5% | SN12C renal 93.6% | UO-31 renal 70.7% | TK-10 renal 100% | ACHN renal 87.2% | CAKI-1 renal 81.2% | A498 renal 51.6% | MOLT-4 leukemia 111%

COC(=O)[C@]1(C)CCC[C@]2(C)[C@H]3C[C@H]4C(C(C)C)=C[C@]3(CC[C@H]21)[C@H]1[C@@H]4[C@@H](OCCC#N)CC[C@@H]1OCCC#N
active: HT29 colon 6.91% | PC-3 prostate 2.36% | SN12C renal 2.29% | MOLT-4 leukemia 4.3%
inactive: HCT-15 colon 29.9% | SNB-75 CNS 75.6% | SNB-19 CNS 52.3% | U251 CNS 33.3% | SK-MEL-5 melanoma 26.2% | UACC-62 melanoma 39.5% | LOX IMVI melanoma 59.7% | SK-MEL-28 melanoma 61.9% | SK-MEL-2 melanoma 28.8% | EKVX NSCLC 29.9% | UO-31 renal 32.6% | TK-10 renal 46.2% | ACHN renal 39.2% | A498 renal 66.8% | CCRF-CEM leukemia 19.1%

C=CCn1cc(-c2nc3ccccc3s2)c2cc(-c3ccc4c5c(cccc35)C(=O)N(N)C4=O)ccc21
inactive: HCT-15 colon 98% | HT29 colon 105% | SNB-75 CNS 85.1% | SNB-19 CNS 97.2% | U251 CNS 104% | PC-3 prostate 88.2% | SK-MEL-5 melanoma 96.5% | UACC-62 melanoma 86.9% | LOX IMVI melanoma 95.9% | SK-MEL-28 melanoma 109% | SK-MEL-2 melanoma 102% | EKVX NSCLC 82.1% | SN12C renal 92.1% | UO-31 renal 61.3% | TK-10 renal 152% | ACHN renal 92% | A498 renal 106% | CCRF-CEM leukemia 104% | MOLT-4 leukemia 96.5%

CN1CCN(c2ccc(NC(=O)c3nc4ccc5[nH]ncc5c4c4c3CCCC4)cc2C(F)(F)F)CC1
inactive: HT29 colon 20.5% | SNB-75 CNS 84.7% | SNB-19 CNS 81.6% | U251 CNS 78% | PC-3 prostate 65.4% | SK-MEL-5 melanoma 75.8% | UACC-62 melanoma 89% | SK-MEL-28 melanoma 89.5% | SK-MEL-2 melanoma 88.2% | EKVX NSCLC 88.2% | SN12C renal 32.6% | UO-31 renal 64.3% | TK-10 renal 109% | ACHN renal 15.2% | CAKI-1 renal 19.4% | A498 renal 82.4% | MOLT-4 leukemia 36.1%
active: HCT-15 colon 2.8% | LOX IMVI melanoma -81.7%

C#CCn1cnc2c(Nc3cccc(NC(=O)C=C)c3)ncnc21
inactive: HCT-15 colon 73.3% | HT29 colon 90.6% | SNB-75 CNS 66% | SNB-19 CNS 89.9% | U251 CNS 88.2% | PC-3 prostate 71.5% | SK-MEL-5 melanoma 88.7% | UACC-62 melanoma 82.6% | LOX IMVI melanoma 100% | SK-MEL-28 melanoma 87.6% | SK-MEL-2 melanoma 84.1% | EKVX NSCLC 84.8% | SN12C renal 83.4% | UO-31 renal 42.3% | TK-10 renal 93.3% | ACHN renal 69.1% | A498 renal 80.5% | CCRF-CEM leukemia 81.6% | MOLT-4 leukemia 71.2%

C=C(C)[C@@H]1CC[C@]2(C(=O)N3CCN(C)CC3)CC[C@]3(C)[C@H](CC[C@@H]4[C@@]5(C)CC(=C/c6ccncc6)/C(=N/O)C(C)(C)[C@@H]5CC[C@]43C)[C@@H]12
inactive: HCT-15 colon 65.5% | HT29 colon 41.1% | SNB-75 CNS 66.1% | SNB-19 CNS 79.7% | U251 CNS 70.2% | PC-3 prostate 44.8% | SK-MEL-5 melanoma 59.9% | UACC-62 melanoma 78.5% | LOX IMVI melanoma 86% | SK-MEL-28 melanoma 96.4% | SK-MEL-2 melanoma 83.8% | EKVX NSCLC 84.6% | SN12C renal 74.7% | UO-31 renal 45.5% | TK-10 renal 85.2% | ACHN renal 75.9% | A498 renal 96.8% | CCRF-CEM leukemia 57.9% | MOLT-4 leukemia 33.9%

CC/C(=C(/c1ccc(Cl)cc1)c1ccc(OCCN2CCCC2)cc1)c1ccc(OC)cc1
inactive: HCT-15 colon 28.1% | HT29 colon 13.7% | SNB-75 CNS 103% | SNB-19 CNS 80.1% | U251 CNS 45.3% | PC-3 prostate 47.5% | SK-MEL-5 melanoma 66% | UACC-62 melanoma 96.3% | LOX IMVI melanoma 68.7% | SK-MEL-28 melanoma 85% | SK-MEL-2 melanoma 105% | EKVX NSCLC 65.1% | SN12C renal 79.5% | UO-31 renal 59.5% | TK-10 renal 76.9% | ACHN renal 78.6% | CAKI-1 renal 82% | A498 renal 108% | MOLT-4 leukemia 32%

O=C(CCCCC1CCSS1)Nc1ncnc2n[nH]c(-c3ccc(Oc4ccccc4)cc3)c12 (stereo not given)
inactive: HCT-15 colon 95.8% | HT29 colon 88.3% | SNB-75 CNS 135% | SNB-19 CNS 114% | U251 CNS 106% | PC-3 prostate 90.2% | SK-MEL-5 melanoma 87.9% | UACC-62 melanoma 70.4% | SK-MEL-28 melanoma 47% | SK-MEL-2 melanoma 43.6% | EKVX NSCLC 80.5% | SN12C renal 106% | UO-31 renal 73.2% | TK-10 renal 109% | ACHN renal 88.3% | CAKI-1 renal 97.1% | A498 renal 123%
active: LOX IMVI melanoma 5.87% | MOLT-4 leukemia -31.3%

O=C(CCCCCCN1CC(=O)N2[C@H](c3cc(Br)cs3)c3[nH]c4ccccc4c3C[C@H]2C1=O)NO
inactive: HCT-15 colon 96.9% | HT29 colon 50.7% | SNB-75 CNS 26.2% | SNB-19 CNS 41.1% | U251 CNS 33.3% | PC-3 prostate 46.9% | SK-MEL-5 melanoma 27% | UACC-62 melanoma 12% | SK-MEL-28 melanoma 27.7% | SK-MEL-2 melanoma 50% | EKVX NSCLC 75.4% | SN12C renal 53.7% | UO-31 renal 39.6% | TK-10 renal 32% | ACHN renal 47.8% | A498 renal 58.6% | CCRF-CEM leukemia 23.9%
active: LOX IMVI melanoma 8.65% | MOLT-4 leukemia 9.39%

CC1(C)CC2=C3C=C[C@@H]4[C@@]5(C)CCC(=O)C(C)(C)[C@@H]5CC[C@@]4(C)[C@]3(C)CC[C@@]2(C(=O)O)CC1=O
inactive: HCT-15 colon 57.2% | HT29 colon 50.4% | SNB-75 CNS 10% | SNB-19 CNS 96.5% | U251 CNS 61.2% | PC-3 prostate 74.3% | SK-MEL-5 melanoma 55.2% | UACC-62 melanoma 64% | LOX IMVI melanoma 87.2% | SK-MEL-28 melanoma 46.5% | SK-MEL-2 melanoma 68.3% | EKVX NSCLC 63.3% | SN12C renal 85.1% | UO-31 renal 44.4% | TK-10 renal 61.2% | ACHN renal 40.8% | A498 renal 42.1% | CCRF-CEM leukemia 58% | MOLT-4 leukemia 54.6%

Clc1ccc(Sc2cnc(-c3ccccc3)o2)cc1
inactive: HCT-15 colon 103% | HT29 colon 105% | SNB-75 CNS 92.6% | SNB-19 CNS 88.4% | U251 CNS 91.4% | PC-3 prostate 104% | SK-MEL-5 melanoma 97.8% | UACC-62 melanoma 102% | LOX IMVI melanoma 97.3% | SK-MEL-28 melanoma 102% | SK-MEL-2 melanoma 100% | EKVX NSCLC 98.5% | SN12C renal 101% | UO-31 renal 78.4% | TK-10 renal 85.1% | ACHN renal 99.7% | CAKI-1 renal 90.2% | A498 renal 63.5% | MOLT-4 leukemia 100%

Cc1ccc(-n2c(=S)[nH]c3sc4c(c3c2=O)CCC(=O)C4)cc1
inactive: HCT-15 colon 25% | HT29 colon 55.9% | SNB-75 CNS 28.1% | SNB-19 CNS 30.9% | U251 CNS 36.7% | PC-3 prostate 41% | SK-MEL-5 melanoma 26.7% | UACC-62 melanoma 10.3% | LOX IMVI melanoma 36.3% | SK-MEL-28 melanoma 53% | SK-MEL-2 melanoma 39.6% | EKVX NSCLC 93.7% | SN12C renal 40.3% | UO-31 renal 43.8% | TK-10 renal 83.5% | ACHN renal 39.4% | A498 renal 109% | CCRF-CEM leukemia 20.8% | MOLT-4 leukemia 48.9%

COC(=O)CNC(=O)[C@H](Cc1ccccc1)NCc1ccncc1
inactive: HCT-15 colon 101% | HT29 colon 86.6% | SNB-75 CNS 92.4% | SNB-19 CNS 97.7% | U251 CNS 92.3% | PC-3 prostate 87.2% | SK-MEL-5 melanoma 101% | UACC-62 melanoma 99.3% | LOX IMVI melanoma 103% | SK-MEL-28 melanoma 114% | SK-MEL-2 melanoma 95.3% | EKVX NSCLC 99.5% | SN12C renal 99.3% | UO-31 renal 91.2% | TK-10 renal 88.5% | ACHN renal 107% | A498 renal 88.3% | CCRF-CEM leukemia 86% | MOLT-4 leukemia 105%

C=C(C)[C@@H]1CC[C@]2(C(=O)O)CC[C@]3(C)[C@H](CC[C@@H]4[C@@]5(C)C[C@@H](Cc6cn(CCO[C@@H]7O[C@H](COC(C)=O)[C@H](OC(C)=O)[C@H](OC(C)=O)[C@H]7OC(C)=O)nn6)[C@H](O)C(C)(C)[C@@H]5CC[C@]43C)[C@@H]12
inactive: HCT-15 colon 70.1% | HT29 colon 77.9% | SNB-75 CNS 66.5% | SNB-19 CNS 64.5% | U251 CNS 57.4% | PC-3 prostate 54.9% | SK-MEL-5 melanoma 53.5% | UACC-62 melanoma 63.7% | LOX IMVI melanoma 45.2% | SK-MEL-28 melanoma 76.5% | SK-MEL-2 melanoma 67.2% | EKVX NSCLC 72% | SN12C renal 70.3% | UO-31 renal 81.6% | TK-10 renal 79.3% | ACHN renal 86% | CAKI-1 renal 73.2% | A498 renal 70.3% | MOLT-4 leukemia 50.6%
